# Source: paper PMC7862700, “An all-to-all approach to the identification of sequence-specific readers for epigenetic DNA modifications on cytosine”
# Experiments:
# Assay in all cases: DAPPL (digital affinity profiling via proximity ligation, sequencing); 10 mM Tris-HCl pH 7.5, 50 mM NaCl, 1 mM DTT, 4% glycerol, room temperature, 30 min; GST-TFs on glutathione beads, 16-mer random dsDNA library, 0.1% formaldehyde crosslink after washing; high values mean tight binding
# FLI1 = biological target: T1, FLI1 (Homo sapiens, UniProt Q01543 1-452); conditions: protein: recombinant; tags: N-terminal GST; dsDNA, one strand shown
# T1 sequence: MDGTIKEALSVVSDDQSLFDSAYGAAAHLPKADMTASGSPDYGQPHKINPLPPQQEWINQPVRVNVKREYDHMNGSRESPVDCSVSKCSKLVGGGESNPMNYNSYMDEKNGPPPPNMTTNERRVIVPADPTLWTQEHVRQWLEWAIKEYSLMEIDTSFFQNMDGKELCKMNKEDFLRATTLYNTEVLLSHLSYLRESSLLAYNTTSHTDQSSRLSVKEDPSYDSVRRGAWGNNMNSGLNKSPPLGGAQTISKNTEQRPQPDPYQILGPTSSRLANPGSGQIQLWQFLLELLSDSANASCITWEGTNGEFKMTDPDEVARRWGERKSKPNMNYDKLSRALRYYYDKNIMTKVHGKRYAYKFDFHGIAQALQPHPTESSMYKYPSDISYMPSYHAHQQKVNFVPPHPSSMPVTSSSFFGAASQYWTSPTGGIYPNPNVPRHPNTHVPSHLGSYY
# How it was run: (§1)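 The binding signal reported is, for every hexamer, its read frequency for a factor over its read frequency for the tag-only sample. Reads came from pools of yeast-expressed, GST-fused human transcription factors on glutathione beads, barcoded with DNA and mixed with that sample, which were incubated with 200 nmole of a random double-stranded 16-mer DNA library in Tris/NaCl/DTT/glycerol buffer at room temperature for 30 min. After washing, the pools were crosslinked with 0.1% formaldehyde, proximity-ligated with BsaI/T4 ligase for 1 h at 37 °C, PCR-amplified and sequenced on an Illumina NextSeq500.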
# ELK1 = biological target: T2, ELK1 (Homo sapiens, UniProt P19419 1-428); conditions: protein: recombinant; tags: N-terminal GST; dsDNA, one strand shown
# T2 sequence: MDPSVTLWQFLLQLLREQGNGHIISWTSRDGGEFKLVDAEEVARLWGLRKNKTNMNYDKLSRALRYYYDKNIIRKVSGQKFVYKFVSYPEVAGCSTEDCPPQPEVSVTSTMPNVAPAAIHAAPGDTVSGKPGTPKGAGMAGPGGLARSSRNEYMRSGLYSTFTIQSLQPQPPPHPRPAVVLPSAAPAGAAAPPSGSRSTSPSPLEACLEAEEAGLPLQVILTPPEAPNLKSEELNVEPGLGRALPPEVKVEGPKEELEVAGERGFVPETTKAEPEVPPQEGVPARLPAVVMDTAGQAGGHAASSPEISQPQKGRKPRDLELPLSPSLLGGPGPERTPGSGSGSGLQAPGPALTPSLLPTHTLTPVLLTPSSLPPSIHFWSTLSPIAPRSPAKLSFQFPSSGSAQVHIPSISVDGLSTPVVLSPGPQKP
# How it was run: as §1
# GABPA = biological target: T3, GABPA (Homo sapiens, UniProt Q06546 1-454); conditions: protein: recombinant; tags: N-terminal GST; dsDNA, one strand shown
# T3 sequence: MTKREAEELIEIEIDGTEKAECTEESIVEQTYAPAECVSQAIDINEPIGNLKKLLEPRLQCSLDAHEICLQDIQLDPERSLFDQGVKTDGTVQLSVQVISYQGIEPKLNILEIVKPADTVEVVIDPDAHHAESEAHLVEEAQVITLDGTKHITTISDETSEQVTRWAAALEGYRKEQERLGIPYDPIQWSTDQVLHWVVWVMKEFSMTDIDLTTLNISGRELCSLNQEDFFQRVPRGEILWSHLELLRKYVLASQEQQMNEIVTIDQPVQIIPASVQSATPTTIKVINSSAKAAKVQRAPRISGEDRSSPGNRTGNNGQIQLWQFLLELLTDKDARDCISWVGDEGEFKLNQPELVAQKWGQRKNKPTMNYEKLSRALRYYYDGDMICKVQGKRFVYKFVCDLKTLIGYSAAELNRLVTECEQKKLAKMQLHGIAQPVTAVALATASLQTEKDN
# How it was run: as §1
# ERG = biological target: T4, ERG (Homo sapiens, UniProt P11308 1-479); conditions: protein: recombinant; tags: N-terminal GST; dsDNA, one strand shown
# T4 sequence: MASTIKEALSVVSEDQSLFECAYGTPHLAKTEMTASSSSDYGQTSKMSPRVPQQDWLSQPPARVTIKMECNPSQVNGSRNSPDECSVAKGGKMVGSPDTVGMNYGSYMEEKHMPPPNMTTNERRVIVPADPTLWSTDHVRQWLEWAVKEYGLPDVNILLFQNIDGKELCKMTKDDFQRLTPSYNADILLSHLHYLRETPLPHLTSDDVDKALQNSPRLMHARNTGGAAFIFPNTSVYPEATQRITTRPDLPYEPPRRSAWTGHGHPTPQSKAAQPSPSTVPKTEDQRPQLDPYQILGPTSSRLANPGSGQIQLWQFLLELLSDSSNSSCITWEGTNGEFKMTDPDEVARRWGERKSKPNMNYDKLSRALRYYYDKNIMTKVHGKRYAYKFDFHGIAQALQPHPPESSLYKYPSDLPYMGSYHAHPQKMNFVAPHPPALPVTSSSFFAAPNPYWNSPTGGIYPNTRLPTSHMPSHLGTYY
# How it was run: as §1
# ELF1 = ELF1 (Homo sapiens, UniProt P32519 1-619); conditions: protein: recombinant; tags: N-terminal GST; dsDNA, one strand shown
# How it was run: as §1
# EHF = biological target: T5, EHF (Homo sapiens, UniProt Q9NZC4 1-300); conditions: protein: recombinant; tags: N-terminal GST; dsDNA, one strand shown
# T5 sequence: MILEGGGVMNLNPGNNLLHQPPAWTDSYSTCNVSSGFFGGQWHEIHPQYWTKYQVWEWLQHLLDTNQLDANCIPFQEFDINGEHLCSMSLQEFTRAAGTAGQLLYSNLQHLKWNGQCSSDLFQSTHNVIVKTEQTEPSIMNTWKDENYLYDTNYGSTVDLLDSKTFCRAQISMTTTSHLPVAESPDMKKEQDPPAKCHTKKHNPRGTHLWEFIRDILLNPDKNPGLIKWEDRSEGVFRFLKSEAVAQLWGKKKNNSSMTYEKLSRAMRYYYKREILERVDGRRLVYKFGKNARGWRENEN
# How it was run: as §1
# SPI1 = SPI1 (Homo sapiens, UniProt P17947 1-270); conditions: protein: recombinant; tags: N-terminal GST; dsDNA, one strand shown
# How it was run: as §1
# SPIB = SPIB (Homo sapiens, UniProt Q01892 1-262); conditions: protein: recombinant; tags: N-terminal GST; dsDNA, one strand shown
# How it was run: as §1
# ELK3 = biological target: T6, ELK3 (Homo sapiens, UniProt P41970 1-407); conditions: protein: recombinant; tags: N-terminal GST; dsDNA, one strand shown
# T6 sequence: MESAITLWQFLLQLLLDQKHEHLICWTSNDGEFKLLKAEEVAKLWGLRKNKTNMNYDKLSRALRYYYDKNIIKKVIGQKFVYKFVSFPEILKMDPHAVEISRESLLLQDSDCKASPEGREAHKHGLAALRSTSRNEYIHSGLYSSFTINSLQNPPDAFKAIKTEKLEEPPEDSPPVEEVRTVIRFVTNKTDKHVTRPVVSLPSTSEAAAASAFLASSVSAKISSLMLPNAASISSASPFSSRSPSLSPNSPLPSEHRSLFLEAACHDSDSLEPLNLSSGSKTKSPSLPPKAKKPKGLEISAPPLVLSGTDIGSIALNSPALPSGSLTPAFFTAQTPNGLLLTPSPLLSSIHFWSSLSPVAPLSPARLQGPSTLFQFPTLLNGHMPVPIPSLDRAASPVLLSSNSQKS
# How it was run: as §1
# FEV = biological target: T7, FEV (Homo sapiens, UniProt Q99581 1-238); conditions: protein: recombinant; tags: N-terminal GST; dsDNA, one strand shown
# T7 sequence: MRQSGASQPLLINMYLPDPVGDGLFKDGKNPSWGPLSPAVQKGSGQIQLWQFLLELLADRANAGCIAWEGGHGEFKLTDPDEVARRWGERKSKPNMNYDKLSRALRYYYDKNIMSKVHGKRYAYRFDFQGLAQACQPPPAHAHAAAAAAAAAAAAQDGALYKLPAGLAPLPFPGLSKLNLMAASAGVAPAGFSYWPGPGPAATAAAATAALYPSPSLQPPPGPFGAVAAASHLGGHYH
# How it was run: as §1
# ETV5 = ETV5 (Homo sapiens, UniProt P41161 1-510); conditions: protein: recombinant; tags: N-terminal GST; dsDNA, one strand shown
# How it was run: as §1
# HSF1 = HSF1 (Homo sapiens, UniProt Q00613 1-529); conditions: protein: recombinant; tags: N-terminal GST; chain copies: 3; dsDNA, one strand shown
# How it was run: as §1
# SPIC = biological target: T8, SPIC (Homo sapiens, UniProt Q8N5J4 1-248); conditions: protein: recombinant; tags: N-terminal GST; dsDNA, one strand shown
# T8 sequence: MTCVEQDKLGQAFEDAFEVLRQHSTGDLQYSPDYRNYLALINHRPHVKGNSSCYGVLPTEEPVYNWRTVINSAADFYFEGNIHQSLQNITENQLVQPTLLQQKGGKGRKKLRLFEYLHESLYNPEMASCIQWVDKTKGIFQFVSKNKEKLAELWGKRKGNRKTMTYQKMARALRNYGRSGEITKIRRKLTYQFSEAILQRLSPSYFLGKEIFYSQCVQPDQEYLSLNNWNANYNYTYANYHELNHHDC
# How it was run: as §1
# ELF4 = ELF4 (Homo sapiens, UniProt Q99607 1-663); conditions: protein: recombinant; tags: N-terminal GST; dsDNA, one strand shown
# How it was run: as §1
# ELK4 = biological target: T9, ELK4 (Homo sapiens, UniProt P28324-2 1-405); conditions: protein: recombinant; tags: N-terminal GST; dsDNA, one strand shown
# T9 sequence: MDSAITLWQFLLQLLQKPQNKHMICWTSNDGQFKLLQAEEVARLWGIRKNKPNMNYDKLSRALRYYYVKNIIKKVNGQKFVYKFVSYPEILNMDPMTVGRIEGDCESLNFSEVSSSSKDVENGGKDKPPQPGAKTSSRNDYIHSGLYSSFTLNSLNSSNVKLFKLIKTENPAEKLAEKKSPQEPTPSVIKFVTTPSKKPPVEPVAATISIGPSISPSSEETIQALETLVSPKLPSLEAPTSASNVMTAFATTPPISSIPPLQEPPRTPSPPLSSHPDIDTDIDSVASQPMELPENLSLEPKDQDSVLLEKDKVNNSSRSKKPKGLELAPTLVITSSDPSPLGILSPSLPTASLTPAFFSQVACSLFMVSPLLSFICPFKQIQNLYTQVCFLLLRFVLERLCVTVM
# How it was run: as §1
# ETV2 = biological target: T10, ETV2 (Homo sapiens, UniProt O00321 1-342); conditions: protein: recombinant; tags: N-terminal GST; dsDNA, one strand shown
# T10 sequence: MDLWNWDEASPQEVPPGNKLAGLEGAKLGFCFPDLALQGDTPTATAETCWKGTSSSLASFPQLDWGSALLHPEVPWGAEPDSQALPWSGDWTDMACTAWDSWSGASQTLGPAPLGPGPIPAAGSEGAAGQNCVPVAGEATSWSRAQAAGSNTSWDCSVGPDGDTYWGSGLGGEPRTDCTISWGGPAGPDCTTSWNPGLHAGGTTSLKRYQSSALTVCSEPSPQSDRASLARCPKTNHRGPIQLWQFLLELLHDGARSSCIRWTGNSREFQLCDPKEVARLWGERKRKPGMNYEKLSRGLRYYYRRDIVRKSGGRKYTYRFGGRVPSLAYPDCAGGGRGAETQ
# How it was run: as §1
# ELF3 = biological target: T11, ELF3 (Homo sapiens, UniProt P78545 1-371); conditions: protein: recombinant; tags: N-terminal GST; dsDNA, one strand shown
# T11 sequence: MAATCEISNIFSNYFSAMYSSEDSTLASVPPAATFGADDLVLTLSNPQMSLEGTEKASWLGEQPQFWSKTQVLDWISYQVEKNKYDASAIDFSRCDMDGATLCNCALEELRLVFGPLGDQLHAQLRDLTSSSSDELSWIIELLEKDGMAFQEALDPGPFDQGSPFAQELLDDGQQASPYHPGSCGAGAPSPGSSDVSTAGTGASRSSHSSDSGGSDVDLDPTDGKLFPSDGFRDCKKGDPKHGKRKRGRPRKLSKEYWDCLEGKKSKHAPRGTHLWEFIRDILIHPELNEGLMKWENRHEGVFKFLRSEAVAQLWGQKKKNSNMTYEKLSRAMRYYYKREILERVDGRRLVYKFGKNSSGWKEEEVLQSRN
# How it was run: as §1
# ETV1 = ETV1 (Homo sapiens, UniProt P50549 1-477); conditions: protein: recombinant; tags: N-terminal GST; dsDNA, one strand shown
# How it was run: as §1
# ELF1, sequence (P32519 whole entry): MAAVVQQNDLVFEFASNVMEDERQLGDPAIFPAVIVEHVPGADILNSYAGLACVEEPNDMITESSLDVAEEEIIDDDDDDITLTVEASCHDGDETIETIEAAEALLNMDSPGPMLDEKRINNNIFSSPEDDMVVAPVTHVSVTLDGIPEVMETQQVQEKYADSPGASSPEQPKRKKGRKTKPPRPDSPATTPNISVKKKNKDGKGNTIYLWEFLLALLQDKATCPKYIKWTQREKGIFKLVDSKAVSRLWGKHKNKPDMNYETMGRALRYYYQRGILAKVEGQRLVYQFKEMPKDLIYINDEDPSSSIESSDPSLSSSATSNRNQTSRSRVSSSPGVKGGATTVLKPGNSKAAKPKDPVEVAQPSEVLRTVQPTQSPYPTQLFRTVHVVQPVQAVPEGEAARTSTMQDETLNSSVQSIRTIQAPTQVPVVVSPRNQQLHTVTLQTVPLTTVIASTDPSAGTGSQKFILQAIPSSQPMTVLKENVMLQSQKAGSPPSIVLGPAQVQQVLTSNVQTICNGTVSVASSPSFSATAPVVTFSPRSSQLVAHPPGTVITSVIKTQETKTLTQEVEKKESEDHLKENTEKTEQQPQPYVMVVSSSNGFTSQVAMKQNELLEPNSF
# HSF1, sequence (Q00613 whole entry): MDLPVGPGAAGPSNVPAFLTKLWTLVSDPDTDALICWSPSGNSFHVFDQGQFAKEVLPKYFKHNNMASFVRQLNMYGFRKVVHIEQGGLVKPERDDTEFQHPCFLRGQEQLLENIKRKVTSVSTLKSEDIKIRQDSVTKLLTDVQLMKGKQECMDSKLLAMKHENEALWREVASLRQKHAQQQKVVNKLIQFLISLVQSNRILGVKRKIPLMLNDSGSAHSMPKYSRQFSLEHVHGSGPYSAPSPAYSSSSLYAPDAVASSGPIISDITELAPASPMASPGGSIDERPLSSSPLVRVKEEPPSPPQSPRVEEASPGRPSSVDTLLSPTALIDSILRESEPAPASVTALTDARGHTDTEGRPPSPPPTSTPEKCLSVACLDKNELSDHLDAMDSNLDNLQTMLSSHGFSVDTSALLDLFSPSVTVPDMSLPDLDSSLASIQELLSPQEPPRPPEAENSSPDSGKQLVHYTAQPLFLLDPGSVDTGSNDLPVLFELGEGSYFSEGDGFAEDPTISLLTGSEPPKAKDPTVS
# SPIB, sequence (Q01892 whole entry): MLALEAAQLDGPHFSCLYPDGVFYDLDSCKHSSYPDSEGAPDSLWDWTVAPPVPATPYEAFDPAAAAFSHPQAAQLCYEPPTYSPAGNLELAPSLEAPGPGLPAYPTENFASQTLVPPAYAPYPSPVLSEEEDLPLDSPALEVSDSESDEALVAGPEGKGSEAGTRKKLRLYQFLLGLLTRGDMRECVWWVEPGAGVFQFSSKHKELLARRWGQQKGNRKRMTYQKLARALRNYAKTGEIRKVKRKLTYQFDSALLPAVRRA
# ETV5, sequence (P41161 whole entry): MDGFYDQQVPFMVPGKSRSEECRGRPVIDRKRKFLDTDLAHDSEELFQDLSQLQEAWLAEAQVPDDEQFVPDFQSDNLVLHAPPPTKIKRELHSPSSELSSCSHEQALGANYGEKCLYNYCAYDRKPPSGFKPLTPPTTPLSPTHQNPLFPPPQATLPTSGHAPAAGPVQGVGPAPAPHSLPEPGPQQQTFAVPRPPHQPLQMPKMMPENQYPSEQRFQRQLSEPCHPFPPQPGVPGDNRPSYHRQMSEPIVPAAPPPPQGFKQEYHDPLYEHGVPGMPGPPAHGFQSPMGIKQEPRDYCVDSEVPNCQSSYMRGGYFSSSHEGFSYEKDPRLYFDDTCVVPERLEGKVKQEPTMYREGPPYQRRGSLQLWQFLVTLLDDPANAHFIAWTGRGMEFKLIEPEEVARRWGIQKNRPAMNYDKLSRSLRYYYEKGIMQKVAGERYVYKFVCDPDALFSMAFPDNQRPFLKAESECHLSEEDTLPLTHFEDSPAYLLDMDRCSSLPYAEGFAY
# ELF4, sequence (Q99607 whole entry): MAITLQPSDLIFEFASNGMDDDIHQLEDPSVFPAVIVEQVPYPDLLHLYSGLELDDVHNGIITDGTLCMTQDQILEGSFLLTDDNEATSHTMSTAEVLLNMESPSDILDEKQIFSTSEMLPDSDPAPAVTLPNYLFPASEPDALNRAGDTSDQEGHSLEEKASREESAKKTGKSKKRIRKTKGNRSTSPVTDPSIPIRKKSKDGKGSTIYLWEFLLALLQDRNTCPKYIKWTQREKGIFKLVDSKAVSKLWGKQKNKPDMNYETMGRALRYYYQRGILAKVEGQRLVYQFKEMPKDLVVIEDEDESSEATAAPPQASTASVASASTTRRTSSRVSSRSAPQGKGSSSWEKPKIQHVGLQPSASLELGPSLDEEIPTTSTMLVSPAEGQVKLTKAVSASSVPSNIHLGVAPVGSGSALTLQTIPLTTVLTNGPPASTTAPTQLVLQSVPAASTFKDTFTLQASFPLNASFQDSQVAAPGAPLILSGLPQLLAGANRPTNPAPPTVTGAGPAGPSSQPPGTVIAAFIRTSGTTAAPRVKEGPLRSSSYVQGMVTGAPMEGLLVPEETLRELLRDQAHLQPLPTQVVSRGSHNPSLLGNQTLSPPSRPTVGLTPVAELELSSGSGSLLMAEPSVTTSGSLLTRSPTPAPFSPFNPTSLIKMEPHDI
# ETV1, sequence (P50549 whole entry): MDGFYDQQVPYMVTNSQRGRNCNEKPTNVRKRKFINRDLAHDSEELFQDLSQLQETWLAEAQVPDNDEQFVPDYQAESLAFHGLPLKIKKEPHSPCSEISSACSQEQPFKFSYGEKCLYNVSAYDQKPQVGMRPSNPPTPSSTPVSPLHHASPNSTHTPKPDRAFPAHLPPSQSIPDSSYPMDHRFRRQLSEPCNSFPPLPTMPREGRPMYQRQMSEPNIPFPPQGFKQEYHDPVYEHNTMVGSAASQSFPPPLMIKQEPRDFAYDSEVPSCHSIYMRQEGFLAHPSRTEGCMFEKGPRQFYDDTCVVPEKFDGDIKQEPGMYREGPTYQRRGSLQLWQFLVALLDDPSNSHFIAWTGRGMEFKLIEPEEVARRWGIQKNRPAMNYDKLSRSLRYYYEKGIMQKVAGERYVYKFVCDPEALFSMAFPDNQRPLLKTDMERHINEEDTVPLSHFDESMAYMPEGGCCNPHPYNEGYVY
sequence,measurement,setting,value
TGCCCG,binding signal,FLI1,"1.16 fold enrichment (6-mer frequency, TF over GST control)"
same,binding signal,ELK1,"1.16 fold enrichment (6-mer frequency, TF over GST control)"
same,binding signal,GABPA,"1.24 fold enrichment (6-mer frequency, TF over GST control)"
same,binding signal,ERG,"1.19 fold enrichment (6-mer frequency, TF over GST control)"
same,binding signal,ELF1,"1.2 fold enrichment (6-mer frequency, TF over GST control)"
same,binding signal,EHF,"1.27 fold enrichment (6-mer frequency, TF over GST control)"
same,binding signal,SPI1,"1.13 fold enrichment (6-mer frequency, TF over GST control)"
same,binding signal,SPIB,"1.14 fold enrichment (6-mer frequency, TF over GST control)"
same,binding signal,ELK3,"1.12 fold enrichment (6-mer frequency, TF over GST control)"
same,binding signal,FEV,"1.27 fold enrichment (6-mer frequency, TF over GST control)"
same,binding signal,ETV5,"1.21 fold enrichment (6-mer frequency, TF over GST control)"
same,binding signal,HSF1,"1.01 fold enrichment (6-mer frequency, TF over GST control)"
same,binding signal,SPIC,"1.34 fold enrichment (6-mer frequency, TF over GST control)"
same,binding signal,ELF4,"1.21 fold enrichment (6-mer frequency, TF over GST control)"
same,binding signal,ELK4,"1.16 fold enrichment (6-mer frequency, TF over GST control)"
same,binding signal,ETV2,"1.26 fold enrichment (6-mer frequency, TF over GST control)"
same,binding signal,ELF3,"1.32 fold enrichment (6-mer frequency, TF over GST control)"
same,binding signal,ETV1,"1.21 fold enrichment (6-mer frequency, TF over GST control)"
